Laboratory results from the supplement of paper PMC4022240.
± gives the standard deviation.

How the values were obtained:
Test in all cases: peptide microarray binding signal (635 nm), min-max normalized on array (fraction of array maximum); higher = stronger binding
[1] = target: T1, HaloTag-ATRX ADD domain (163-292)
T1 chain: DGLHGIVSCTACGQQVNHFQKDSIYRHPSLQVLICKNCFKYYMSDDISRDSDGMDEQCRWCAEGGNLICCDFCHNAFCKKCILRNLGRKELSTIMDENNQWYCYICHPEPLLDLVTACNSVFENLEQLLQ
In short: (§1)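 Arrays carried histone 13-mer peptide–cellulose conjugates printed in triplicate on nitrocellulose alongside a Cy3 tracer. After overnight blocking at 4°C, they were incubated for 1 h at 4°C with biotin-labelled HaloTag reader fusions (10 nM to 1 μM) plus streptavidin-Alexa Fluor 647, or with rabbit histone antibodies (1:10,000 to 1:2,000) plus anti-rabbit Alexa 647. Scanning on an Axon GenePix 4000B used 635 nm for signal and 532 nm for misprints. The binding signal reported is each triplicate's mean spot intensity after per-library min-max scaling.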

[2] = target: HaloTag-ING2 PHD (mouse Ing2 200-280)
In short: as §1

[3] = target: anti-H3K4me3 antibody ab8580
In short: as §1

[4] = target: anti-H3K9me3 antibody ab8898
In short: as §1

[5] = peptide region: H4 8-19, peptide modifications: H4K16ac H4R17me1, binder concentration: 1:2,000 dilution
[6] = peptide region: H4 8-19, peptide modifications: H4K8ac, binder concentration: 1:2,000 dilution
[7] = peptide region: H4 8-19, peptide modifications: H4K8ac, binder concentration: 1:10,000 dilution
[8] = peptide region: H4 16-28, peptide modifications: H4R19cit H4K20ac, binder concentration: 1:2,000 dilution
[9] = peptide region: H4 16-28, peptide modifications: H4R19cit H4K20ac, binder concentration: 1:10,000 dilution
[10] = peptide region: H4 16-28, peptide modifications: H4R19cit H4K20me1, binder concentration: 1:2,000 dilution
[11] = peptide region: H4 16-28, peptide modifications: H4R19cit H4K20me1, binder concentration: 1:10,000 dilution
[12] = peptide region: H4 8-19, peptide modifications: H4K16ac, binder concentration: 1:2,000 dilution
[13] = peptide region: H4 8-19, peptide modifications: H4K16ac, binder concentration: 1:10,000 dilution
[14] = peptide region: H4 8-19, peptide modifications: H4K12ac, binder concentration: 1:2,000 dilution
[15] = peptide region: H4 8-19, peptide modifications: H4K12ac, binder concentration: 1:10,000 dilution
[16] = peptide region: H4 8-19, peptide modifications: H4R17me1, binder concentration: 1:2,000 dilution
[17] = peptide region: H4 8-19, peptide modifications: H4R17me1, binder concentration: 1:10,000 dilution
[18] = peptide region: H4 8-19, peptide modifications: H4R17me2s, binder concentration: 1:2,000 dilution
[19] = peptide region: H4 8-19, peptide modifications: H4R17me2s, binder concentration: 1:10,000 dilution
[20] = peptide region: H4 16-28, peptide modifications: H4R19cit H4K20me3, binder concentration: 1:2,000 dilution
[21] = peptide region: H4 16-28, peptide modifications: H4R19cit H4K20me3, binder concentration: 1:10,000 dilution
[22] = peptide region: H4 8-19, peptide modifications: H4K12ac H4K16ac, binder concentration: 1:2,000 dilution
[23] = peptide region: H4 8-19, peptide modifications: H4K12ac H4K16ac, binder concentration: 1:10,000 dilution

B1: H4 8-19 K G L G K G G A Kac Rme H R K (peptide)
chain: KGLGKGGAKRHRK
- peptide microarray binding signal ([1]; peptide region: H4 8-19, peptide modifications: H4K16ac H4R17me1, binder concentration: 500 nM): 0.000143 ± 2.7e-06
- peptide microarray binding signal ([2]; peptide region: H4 8-19, peptide modifications: H4K16ac H4R17me1, binder concentration: 100 nM): 0.000425 ± 4.9e-06
- peptide microarray binding signal [3, 5]: 7.55e-05 ± 8.5e-07
- peptide microarray binding signal [4, 5]: 3.02e-05 ± 3.4e-07

B2: H4 8-19 Kac G L G K G G A K R H R K (peptide)
chain: KGLGKGGAKRHRK
- peptide microarray binding signal ([1]; peptide region: H4 8-19, peptide modifications: H4K8ac, binder concentration: 50 nM): 0.00652 ± 0.00063
- peptide microarray binding signal ([1]; peptide region: H4 8-19, peptide modifications: H4K8ac, binder concentration: 500 nM): 0.0191 ± 0.0048
- peptide microarray binding signal ([2]; peptide region: H4 8-19, peptide modifications: H4K8ac, binder concentration: 10 nM): 0.004 ± 0.00025
- peptide microarray binding signal ([2]; peptide region: H4 8-19, peptide modifications: H4K8ac, binder concentration: 100 nM): 0.0126 ± 0.0039
- peptide microarray binding signal [3, 6]: 0.000849 ± 0.00016
- peptide microarray binding signal [3, 7]: 0.001712 ± 1.6e-05
- peptide microarray binding signal [4, 6]: 0.000876 ± 7e-05
- peptide microarray binding signal [4, 7]: 0.00121 ± 2.4e-05

B3: H4 16-28 K R H Rcit Kac V L R D N I Q G (peptide)
chain: KRHRKVLRDNIQG
- peptide microarray binding signal ([1]; peptide region: H4 16-28, peptide modifications: H4R19cit H4K20ac, binder concentration: 50 nM): 0.00511 ± 4.9e-05
- peptide microarray binding signal ([1]; peptide region: H4 16-28, peptide modifications: H4R19cit H4K20ac, binder concentration: 500 nM): 0.00829 ± 0.00052
- peptide microarray binding signal ([2]; peptide region: H4 16-28, peptide modifications: H4R19cit H4K20ac, binder concentration: 10 nM): 0.00633 ± 0.0001
- peptide microarray binding signal ([2]; peptide region: H4 16-28, peptide modifications: H4R19cit H4K20ac, binder concentration: 100 nM): 0.0106 ± 0.00059
- peptide microarray binding signal [3, 8]: 0.000736 ± 6.2e-05
- peptide microarray binding signal [3, 9]: 0.00137 ± 1.3e-05
- peptide microarray binding signal [4, 8]: 0.0004832 ± 4.6e-06
- peptide microarray binding signal [4, 9]: 0.00196 ± 3.7e-05

B4: H4 16-28 K R H Rcit Kme V L R D N I Q G (peptide)
chain: KRHRKVLRDNIQG
- peptide microarray binding signal ([1]; peptide region: H4 16-28, peptide modifications: H4R19cit H4K20me1, binder concentration: 50 nM): 0.00693 ± 7.8e-05
- peptide microarray binding signal ([1]; peptide region: H4 16-28, peptide modifications: H4R19cit H4K20me1, binder concentration: 500 nM): 0.00933 ± 0.00036
- peptide microarray binding signal ([2]; peptide region: H4 16-28, peptide modifications: H4R19cit H4K20me1, binder concentration: 10 nM): 0.0107 ± 0.00018
- peptide microarray binding signal ([2]; peptide region: H4 16-28, peptide modifications: H4R19cit H4K20me1, binder concentration: 100 nM): 0.0139 ± 0.00037
- peptide microarray binding signal [3, 10]: 0.00145 ± 4.8e-05
- peptide microarray binding signal [3, 11]: 0.002853 ± 2.4e-05
- peptide microarray binding signal [4, 10]: 0.000785 ± 4.4e-05
- peptide microarray binding signal [4, 11]: 0.002479 ± 2.2e-05

B5: H4 8-19 K G L G K G G A Kac R H R K (peptide)
chain: KGLGKGGAKRHRK
- peptide microarray binding signal ([1]; peptide region: H4 8-19, peptide modifications: H4K16ac, binder concentration: 50 nM): 0.00483 ± 0.00015
- peptide microarray binding signal ([1]; peptide region: H4 8-19, peptide modifications: H4K16ac, binder concentration: 500 nM): 0.0126 ± 0.00055
- peptide microarray binding signal ([2]; peptide region: H4 8-19, peptide modifications: H4K16ac, binder concentration: 10 nM): 0.00388 ± 8.9e-05
- peptide microarray binding signal ([2]; peptide region: H4 8-19, peptide modifications: H4K16ac, binder concentration: 100 nM): 0.0106 ± 0.0026
- peptide microarray binding signal [3, 12]: 0.00238 ± 0.00047
- peptide microarray binding signal [3, 13]: 0.002 ± 4.9e-05
- peptide microarray binding signal [4, 12]: 0.00181 ± 6e-05
- peptide microarray binding signal [4, 13]: 0.00127 ± 3.4e-05

B6: H4 8-19 K G L G Kac G G A K R H R K (peptide)
chain: KGLGKGGAKRHRK
- peptide microarray binding signal ([1]; peptide region: H4 8-19, peptide modifications: H4K12ac, binder concentration: 50 nM): 0.00743 ± 0.00047
- peptide microarray binding signal ([1]; peptide region: H4 8-19, peptide modifications: H4K12ac, binder concentration: 500 nM): 0.0289 ± 0.0017
- peptide microarray binding signal ([2]; peptide region: H4 8-19, peptide modifications: H4K12ac, binder concentration: 10 nM): 0.00352 ± 0.00036
- peptide microarray binding signal ([2]; peptide region: H4 8-19, peptide modifications: H4K12ac, binder concentration: 100 nM): 0.0073 ± 0.00023
- peptide microarray binding signal [3, 14]: 0.000189 ± 2e-06
- peptide microarray binding signal [3, 15]: 0.00302 ± 6.8e-05
- peptide microarray binding signal [4, 14]: 0.0031 ± 4e-05
- peptide microarray binding signal [4, 15]: 0.00283 ± 0.00018

B7: H4 8-19 K G L G K G G A K Rme H R K (peptide)
chain: KGLGKGGAKRHRK
- peptide microarray binding signal ([1]; peptide region: H4 8-19, peptide modifications: H4R17me1, binder concentration: 50 nM): 0.00987 ± 0.0027
- peptide microarray binding signal ([1]; peptide region: H4 8-19, peptide modifications: H4R17me1, binder concentration: 500 nM): 0.016 ± 0.0014
- peptide microarray binding signal ([2]; peptide region: H4 8-19, peptide modifications: H4R17me1, binder concentration: 10 nM): 0.00352 ± 6.8e-05
- peptide microarray binding signal ([2]; peptide region: H4 8-19, peptide modifications: H4R17me1, binder concentration: 100 nM): 0.00865 ± 0.00034
- peptide microarray binding signal [3, 16]: 0.00119 ± 0.0002
- peptide microarray binding signal [3, 17]: 0.00148 ± 8e-05
- peptide microarray binding signal [4, 16]: 0.00112 ± 4.3e-05
- peptide microarray binding signal [4, 17]: 0.00138 ± 1.4e-05

B8: H4 8-19 K G L G K G G A K Rme2s H R K (peptide)
chain: KGLGKGGAKRHRK
- peptide microarray binding signal ([1]; peptide region: H4 8-19, peptide modifications: H4R17me2s, binder concentration: 50 nM): 0.00464 ± 0.00023
- peptide microarray binding signal ([1]; peptide region: H4 8-19, peptide modifications: H4R17me2s, binder concentration: 500 nM): 0.02 ± 0.00069
- peptide microarray binding signal ([2]; peptide region: H4 8-19, peptide modifications: H4R17me2s, binder concentration: 10 nM): 0.00173 ± 7.2e-05
- peptide microarray binding signal ([2]; peptide region: H4 8-19, peptide modifications: H4R17me2s, binder concentration: 100 nM): 0.00184 ± 0.00024
- peptide microarray binding signal [3, 18]: 0.000132 ± 1.5e-06
- peptide microarray binding signal [3, 19]: 0.000685 ± 7.2e-06
- peptide microarray binding signal [4, 18]: 0.000861 ± 4.5e-05
- peptide microarray binding signal [4, 19]: 0.000807 ± 1.5e-05

B9: H4 16-28 K R H Rcit Kme3 V L R D N I Q G (peptide)
chain: KRHRKVLRDNIQG
- peptide microarray binding signal ([1]; peptide region: H4 16-28, peptide modifications: H4R19cit H4K20me3, binder concentration: 50 nM): 0.0068 ± 9.7e-05
- peptide microarray binding signal ([1]; peptide region: H4 16-28, peptide modifications: H4R19cit H4K20me3, binder concentration: 500 nM): 0.00848 ± 0.0011
- peptide microarray binding signal ([2]; peptide region: H4 16-28, peptide modifications: H4R19cit H4K20me3, binder concentration: 10 nM): 0.0124 ± 0.00084
- peptide microarray binding signal ([2]; peptide region: H4 16-28, peptide modifications: H4R19cit H4K20me3, binder concentration: 100 nM): 0.018 ± 0.0027
- peptide microarray binding signal [3, 20]: 0.00832 ± 0.0026
- peptide microarray binding signal [3, 21]: 0.00514 ± 0.0003
- peptide microarray binding signal [4, 20]: 0.0039 ± 0.0016
- peptide microarray binding signal [4, 21]: 0.00369 ± 0.00012

B10: H4 8-19 K G L G Kac G G A Kac R H R K (peptide)
chain: KGLGKGGAKRHRK
- peptide microarray binding signal ([1]; peptide region: H4 8-19, peptide modifications: H4K12ac H4K16ac, binder concentration: 50 nM): 0.000188 ± 6.2e-06
- peptide microarray binding signal ([1]; peptide region: H4 8-19, peptide modifications: H4K12ac H4K16ac, binder concentration: 500 nM): 0.000333 ± 1.3e-05
- peptide microarray binding signal ([2]; peptide region: H4 8-19, peptide modifications: H4K12ac H4K16ac, binder concentration: 10 nM): 0.00215 ± 0.00035
- peptide microarray binding signal ([2]; peptide region: H4 8-19, peptide modifications: H4K12ac H4K16ac, binder concentration: 100 nM): 0.000142 ± 1.7e-06
- peptide microarray binding signal [3, 22]: 0
- peptide microarray binding signal [3, 23]: 5.71e-05
- peptide microarray binding signal [4, 22]: 0
- peptide microarray binding signal [4, 23]: 0
